The nature of test [1]: qHTS assay to identify small molecule antagonists of the estrogen related receptor (ERR) signaling pathway from Tox21 library - cell viability counter screen (AID 1224834). Note: nearly all actives have a fitted effect of over 30% in size. Note: potency is the fitted concentration of half-maximal effect. The gist of the method: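 ERR reporter cells were plated 6 h before compound addition, then exposed to test compounds in DMSO for 17.5 h at 37 C. Viability was read as CellTiter-Fluor fluorescence after a 30-minute incubation at 37 C.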
A general note: qHTS replaces the single test concentration by a dilution series.

For test [2], the target named is Luciferin 4-monooxygenase (Photinus pyralis) (UniProt P08659). In words: qHTS assay to identify small molecule inhibitors of firefly luciferase (AID 1224835). Note: nearly all actives have a fitted effect of over 25% in size. Note: potency is the fitted concentration of half-maximal effect. The gist of the method: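 Biochemical qHTS: compounds run as interplate titrations against purified firefly enzyme, with D-luciferin and ATP each at its KM concentration. Light output recorded by CCD imaging.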
Chain of Luciferin 4-monooxygenase (Photinus pyralis) (P08659 whole entry, looked up): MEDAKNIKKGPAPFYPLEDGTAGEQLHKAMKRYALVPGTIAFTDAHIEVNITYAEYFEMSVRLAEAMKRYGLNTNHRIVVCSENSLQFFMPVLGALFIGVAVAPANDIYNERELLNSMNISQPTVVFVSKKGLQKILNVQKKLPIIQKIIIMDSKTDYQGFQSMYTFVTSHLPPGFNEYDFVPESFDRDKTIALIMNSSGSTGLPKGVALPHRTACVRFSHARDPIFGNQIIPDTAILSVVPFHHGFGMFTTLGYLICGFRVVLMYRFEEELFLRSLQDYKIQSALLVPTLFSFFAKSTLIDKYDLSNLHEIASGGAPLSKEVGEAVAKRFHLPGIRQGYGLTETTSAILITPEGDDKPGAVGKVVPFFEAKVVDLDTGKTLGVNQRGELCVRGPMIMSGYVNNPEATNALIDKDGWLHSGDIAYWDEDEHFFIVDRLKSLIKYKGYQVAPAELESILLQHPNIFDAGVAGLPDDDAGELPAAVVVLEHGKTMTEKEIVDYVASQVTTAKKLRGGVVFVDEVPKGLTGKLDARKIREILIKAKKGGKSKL

Test [3] in a line: qHTS assay to identify small molecule agonists of the constitutive androstane receptor (CAR) signaling pathway - cell viability counter screen (AID 1224836). Note: nearly all actives have a fitted effect of over 45% in size. Note: potency is the fitted concentration of half-maximal effect. In a few lines:
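Using CellTiter-Fluor, viability of HepG2 cells harbouring hCAR and CYP2B6-2.2kb was measured following 23 h incubation with a 15-concentration compound series plus PK11195 (0.75 uM final).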

The nature of test [4]: qHTS assay to identify small molecule antagonists of the constitutive androstane receptor (CAR) signaling pathway - cell viability counter screen (AID 1224837). Note: nearly all actives have a fitted effect of over 45% in size. Note: potency is the fitted concentration of half-maximal effect. In a few lines:
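HepG2 cells stably expressing hCAR and a CYP2B6-2.2kb reporter were plated and pre-incubated 4 hr at 37 C/5% CO2, then given compounds at 15 concentrations plus 50 nM CITCO (final). After 23 hr, viability was read by CellTiter-Fluor fluorescence.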

Test [5] concerns the target Nuclear receptor subfamily 1 group I member 3 (Homo sapiens) (UniProt Q14994). As to the kind of experiment: qHTS assay to identify small molecule antagonists of the constitutive androstane receptor (CAR) signaling pathway (AID 1224838). Note: nearly all actives have a fitted effect of over 40% in size. Note: potency is the fitted concentration of half-maximal effect. The gist of the method:
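HepG2 cells stably co-transfected with hCAR and a CYP2B6-2.2kb luciferase reporter were seeded 4 h before compound addition at 15 concentrations. Cells were stimulated with 50 nM CITCO (final) for 24 h at 37 C; luciferase luminescence was then read.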

For test [6] the target is unchanged. As to the kind of experiment: qHTS assay to identify small molecule agonists of the constitutive androstane receptor (CAR) signaling pathway (AID 1224839).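 For activation: HepG2 cells stably carrying human CAR and a CYP2B6 luciferase reporter; % is set by controls: 0 for no effect and ±100 for the full control effect.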 Note: nearly all actives have a fitted effect of over 15% in size. Note: potency is the fitted concentration of half-maximal effect. In a few lines: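 Double-stable HepG2 cells (hCAR, CYP2B6-2.2kb) seeded 4 h before compound addition. Exposure 24 h with 0.75 uM PK11195 final. Luciferase detected by ONE-Glo.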
The nature of test [7]: qHTS assay to identify small molecule antagonists of the estrogen related receptor signaling pathway with the pleiotropic PPARgamma coactivator (PGC) from Tox21 10K library - cell viability counter screen (AID 1224840; active = well fitted cell-killing curve with a large enough effect in the repeat runs, not every such curve was filed as active; note: % is set by controls: 0 for no effect and ±100 for the full control effect; nearly all actives have a fitted effect of over 40% in size). In a few lines:
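PGC/ERR cells were seeded at 2,000 cells/well and left 6 hours at 37 C/5% CO2 before pin-tool addition of compounds in DMSO. After 17.5 hours at 37 C, CellTiter-Fluor was added and fluorescence read 30 minutes later.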

Test [8] addresses Thyrotropin receptor (Homo sapiens) (UniProt P16473). In words: qHTS assay to identify small molecule agonists of the thyroid stimulating hormone receptor (TSHR) signaling pathway (AID 1224843; calls by dose curve; note: % is set by controls: 0 for no effect and ±100 for the full control effect; nearly all actives have a fitted effect of over 45% in size). The gist of the method: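 TSHR-HEK293 cells in agonist mode, 30 min room-temperature step, then cAMP measured by competitive HTRF (cAMP-d2 with anti-cAMP cryptate) after 1 h at room temperature. Tested at 15 concentrations in triplicate.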

Test [9] in a line: qHTS assay to identify small molecule agonists of the hypoxia (HIF-1) signaling pathway - cell viability counter screen (AID 1224844; calls by dose curve; note: nearly all actives have a fitted effect of over 50% in size; note: potency is the fitted concentration of half-maximal effect). The gist of the method: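 HRE-bla ME-180 cells in medium with 0.5% dialyzed FBS were preincubated 5 hrs at 37C, exposed to compounds for 17 hrs, then viability was read as CellTiter-Glo luminescence after 30 min at room temperature, in the reporter wells.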

Test [10] in a line: qHTS assay to identify small molecule agonists of the hypoxia (HIF-1) signaling pathway (AID 1224846; active = well fitted activation curve with a large enough effect in the signal ratio in the repeat runs, not every such curve was filed as active; the % refers to the signal ratio; note: % is set by controls: 0 for no effect and ±100 for the full control effect). In a few lines:
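HRE-bla ME-180 cells (beta-lactamase reporter under hypoxia response element) were plated at 2,000 cells/well in medium with 0.5% dialyzed FBS, rested 5 hrs, then given compounds in DMSO for 17 hrs at 37C, 5% CO2. Reporter induction was read with CCF4-AM FRET substrate.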

Test [11] in a line: qHTS assay to identify small molecule agonists of H2AX - cell viability counter screen (AID 1224847; calls by dose curve; note: top concentration of the series differs between compounds; % is set by controls: 0 for no effect and ±100 for the full control effect; nearly all actives have a fitted effect of over 30% in size). In a few lines: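 Quantitative HTS viability measurement: CHO-K1 wild-type cells in serum (10% FBS) medium, short 3 hr drug exposure at 37C with 0.76% DMSO, CellTiter-Glo luminescent detection.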
A short description of test [12]: qHTS RealTime-Glo MT Cell Viability Assay in HepG2 cells - 24 hour (AID 1224867). Note: % is set by controls: 0 for no effect and ±100 for the full control effect; nearly all actives have a fitted effect of over 50% in size. In a few lines:
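Compound treatment began 5 h after plating HepG2 cells (600/well) with NanoLuc luciferase and prosubstrate. Plates stayed at 37 C for 40 h; luminescence was captured at six time points, 0 h through 40 h.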

A short description of test [13]: qHTS RealTime-Glo MT Cell Viability Assay in HEK293 cells - 32 hour (AID 1224868). Note: nearly all actives have a fitted effect of over 50% in size. Note: potency is the fitted concentration of half-maximal effect. The gist of the method: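 Quantitative high-throughput screen of the Tox21 10K library in HEK293: cells and RealTime-Glo reagents plated together, compound added at 5 h, luminescence monitored through 40 h at 37 C.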
The nature of test [14]: A CellTox Green Cytotoxicity Assay to monitor cytotoxicity in HEK293 cells - 0 hour (AID 1224869). For Cytotoxicity: % is set by controls: 0 for no effect and ±100 for the full control effect. Note: nearly all actives have a fitted effect of over 50% in size. Note: potency is the fitted concentration of half-maximal effect. In a few lines:
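HEK293 cells premixed with CellTox Green dye were seeded at 600 cells/well and left 5 h at 37 C/5% CO2 before pin transfer of 23 nL compound in DMSO. Fluorescence from dye bound to dead-cell DNA was read during 40 h treatment.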

Test [15] in a line: qHTS assay to identify small molecule agonists of H2AX (AID 1224845; active = well fitted activation curve with a large enough effect in the signal ratio in the repeat runs, not every such curve was filed as active; the % refers to the signal ratio; note: % is set by controls: 0 for no effect and ±100 for the full control effect). The gist of the method: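 Wild-type CHO-K1 cells, plated overnight, exposed 3hr at 37C to 15 concentrations (0.76% DMSO final). Lysed, then HTRF anti-pH2AX (S139) cryptate and anti-H2AX-d2 antibodies, 24 hr room temperature; 665/620 nm emission read.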
Test [16] is described as follows: qHTS assay to identify small molecule antagonists of the estrogen related receptor signaling pathway with the pleiotropic PPARgamma coactivator (PGC) from Tox21 10K library (AID 1224841; call rule not given here). The gist of the method:
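PGC/ERR reporter cells were seeded at 2,000 cells/well and held 6 hours at 37 C/5% CO2 before pin-tool addition of compounds in DMSO. After 18 hours at 37 C, One-Glo was added and luminescence read after 30 minutes at room temperature.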

A short description of test [17]: qHTS assay to identify small molecule agonists of the estrogen related receptor signaling pathway with the pleiotropic PPARgamma coactivator (PGC) from Tox21 10K library (AID 1224842). Note: potency is the fitted concentration of half-maximal effect; nearly all actives have a fitted effect of over 15% in size. In a few lines: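 PGC/ERR reporter cell line, 2,000 cells per well, incubated 6 h at 37 C before 23 nL compound in DMSO was added. After 18 h at 37 C, One-Glo luminescence read following 30 min at room temperature.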

Test [18] is described as follows: qHTS assay to identify small molecule antagonists of the estrogen related receptor (ERR) signaling pathway from Tox21 library (AID 1224848). The gist of the method:
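ERR reporter cell line (from NTP) seeded 2,000 cells/well, rested 6 h at 37 C/5% CO2, then pin-dosed with compounds in DMSO. After 18 h at 37 C, ONE-Glo added; luminescence read after 30 min at room temperature.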

A short description of test [19]: qHTS assay to identify small molecule agonists of the estrogen related receptor (ERR) signaling pathway from Tox21 library (AID 1224849; calls by dose curve; note: nearly all actives have a fitted effect of over 15% in size; note: potency is the fitted concentration of half-maximal effect). Conditions: ERR reporter cell line, ONE-Glo luciferase, 18 h. The gist of the method:
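ERR reporter cell line (NTP) seeded, rested 6 h at 37 C/5% CO2, then pinned with Tox21 compounds in DMSO. After 18 h at 37 C, ONE-Glo luciferase luminescence was read following 30 min at room temperature.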

Molecules are shown by their SMILES. Several values for one entry are separate records, joined by “and”; a condition that tells them apart may be missing. Identical values can stand only once. Results filed as inconclusive are left out. The source holds several records for some structures; these can differ, active in one and inactive in another. Activity calls are given as the source filed them. Unless noted, calls come from the whole dose curve; as a rule, active = well fitted curve in the direction sought with a large enough effect in the repeat runs; inconclusive = weak or mixed curves; inactive = no such curve, though single readings can be large; an effect the other way counts as inactive or inconclusive.

Chain of Nuclear receptor subfamily 1 group I member 3 (Homo sapiens) (Q14994 whole entry, looked up): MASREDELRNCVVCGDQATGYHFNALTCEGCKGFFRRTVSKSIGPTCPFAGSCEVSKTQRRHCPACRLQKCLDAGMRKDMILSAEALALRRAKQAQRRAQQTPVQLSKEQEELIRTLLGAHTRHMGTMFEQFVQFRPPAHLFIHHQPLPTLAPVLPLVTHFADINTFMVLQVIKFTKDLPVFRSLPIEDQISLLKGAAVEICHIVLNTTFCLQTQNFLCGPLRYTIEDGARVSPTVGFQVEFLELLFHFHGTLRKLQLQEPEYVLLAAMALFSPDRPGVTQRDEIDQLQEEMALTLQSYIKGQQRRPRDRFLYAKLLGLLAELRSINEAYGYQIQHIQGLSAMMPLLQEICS
Chain of Thyrotropin receptor (Homo sapiens) (P16473 whole entry, looked up): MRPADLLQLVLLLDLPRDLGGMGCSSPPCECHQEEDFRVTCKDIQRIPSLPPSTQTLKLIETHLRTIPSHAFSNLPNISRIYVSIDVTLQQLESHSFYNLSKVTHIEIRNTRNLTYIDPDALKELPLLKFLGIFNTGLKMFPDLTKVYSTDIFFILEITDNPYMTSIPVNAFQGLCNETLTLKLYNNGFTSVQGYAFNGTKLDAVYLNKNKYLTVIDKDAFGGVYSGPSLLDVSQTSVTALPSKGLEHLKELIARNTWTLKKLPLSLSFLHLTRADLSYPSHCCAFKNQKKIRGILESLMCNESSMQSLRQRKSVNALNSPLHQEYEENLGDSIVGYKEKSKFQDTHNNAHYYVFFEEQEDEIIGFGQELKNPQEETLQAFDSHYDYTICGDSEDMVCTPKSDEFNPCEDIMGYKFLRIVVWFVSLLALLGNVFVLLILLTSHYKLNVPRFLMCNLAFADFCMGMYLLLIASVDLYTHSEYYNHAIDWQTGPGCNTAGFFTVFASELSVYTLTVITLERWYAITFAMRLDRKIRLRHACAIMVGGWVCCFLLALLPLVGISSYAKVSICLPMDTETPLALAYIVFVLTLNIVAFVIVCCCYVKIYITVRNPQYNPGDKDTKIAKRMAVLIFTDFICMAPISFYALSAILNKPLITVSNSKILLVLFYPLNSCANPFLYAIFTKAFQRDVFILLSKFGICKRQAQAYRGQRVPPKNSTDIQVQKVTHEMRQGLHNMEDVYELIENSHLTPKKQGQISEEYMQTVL

Turning to `CN(C)C(=O)Nc1ccc(Cl)cc1`, the Potency entry in test [1], in test [2], in [3], in test [4], in [5] and in test [6] was “inactive” throughout. Moreover, the Potency result in [7], in test [8], in test [9], in test [11], in [12] and in test [13] was “inactive” throughout. The Potency result in test [14] was “inactive”. In addition, the compound was called inactive in test [10].

Take `CC1(C)C(C=C(Cl)Cl)C1C(=O)OC(C#N)c1cccc(Oc2ccccc2)c1` (centres undefined): the Potency entry in test [1], in test [2], in test [3], in test [4], in test [5] and in test [7] was “inactive” in each case. Moreover, the Potency entry in [8], in [9], in test [15], in [11], in test [12] and in [13] was “inactive” in each case. For the same compound, the Potency entry in test [14] is “inactive”. Further, the call in test [10] was inactive.

As for `Nc1cccnc1`, the Potency entry in test [1], in [2], in [3], in test [4], in test [5] and in [6] was “inactive” throughout. In addition, the Potency entry in [7], in test [8], in test [9], in [15], in test [11] and in test [12] was “inactive” throughout. Moreover, the Potency entry in test [13] and in [14] was “inactive” in each case. For the same compound, in test [10], the result was inactive.

As for `O=c1oc2ccccc2c(O)c1C(CC(O)c1ccc(-c2ccc(Br)cc2)cc1)c1ccccc1` (centres undefined), the Potency entry in test [1], in [2], in test [3], in test [4], in [5] and in [6] was “inactive” each time. The Potency entry in test [7], in [15], in test [11], in test [12], in test [13] and in [14] was “inactive” each time. Besides, in test [9], the Potency was 52 µM (active) and inactive.

On to `Nc1ccc(Cl)cc1N`, for which the Potency result in test [1], in [7], in test [16], in test [8], in test [11] and in test [18] was “inactive” each time. In addition, the Potency entry in test [12] is “inactive”. Further, the Potency in test [2] is 13.1 µM (active) and 7.1 µM (active); in test [3], 4.33 µM (active); in [4], 6.86 µM (active); in test [5], 0.217 µM (active); in [17], 8.98 µM (active) and 386 nM (active); in test [19] it was 8.31 µM [activator] (active). For the same compound, the Potency in test [14] was 40 µM (active). In addition, the result in [10] was inactive. Further, the activity change, positive = activation in [19] (at 92.4 µM (top of the series)) was 19.2% (active).

As to `Nc1ccc(-c2ccccc2)cc1`, the Potency in test [1] was 8.87 µM (active) and inactive; in test [2] it was 57.9 µM (active) and 63.3 µM (active); in [6], 30.6 µM (active); in test [9], 28.3 µM (active) and inactive; in test [13], 7.98 µM (active) and inactive. Moreover, the Potency result in [3], in test [4], in test [5], in [7], in test [8] and in test [11] was “inactive” each time. Further, the Potency entry in test [12] and in [14] was “inactive” each time. The outcome in test [10] was inactive.

In the case of `N#CCCCl`, the Potency entry in test [1], in test [2], in test [3], in test [4], in test [5] and in [6] was “inactive” in each case. For the same compound, the Potency entry in [7], in [8], in test [9], in test [11], in test [12] and in [13] was “inactive” throughout. The Potency entry in [14] was “inactive”. Moreover, the result in [10] was inactive.

For the compound `CCCCCCCCC(=O)NCc1ccc(O)c(OC)c1`, the Potency result in test [1], in test [2], in [3], in test [4], in test [5] and in test [6] was “inactive” in each case. Besides, the Potency result in test [7], in test [8], in test [9], in [15], in test [11] and in test [12] was “inactive” in each case. The Potency result in [13] and in [14] was “inactive” in each case.

Values taken from PubChem BioAssay (Tox21).
